Source: PubChem (several laboratories)
Rows were chosen to be rich in hits. Some 1.8% of all compounds tested hit in one or more screens of this group.
BH1578 lux ind: quorum light induction in luxS cqsA deficient V. cholerae; V. cholerae BH1578 lux reporter, luminescence, 6 h; activation, % at 18.7 µM; actives 0.16% (n = 350,000); AID 588436; in the data active = activation mostly above about 9.7%, no sharp cut-off
Y pestis TopoI: inhibitors of Yersinia pestis topoisomerase I; Y. pestis Topo-I cleavage product accumulation, plate reader; actives 0.064% (n = 360,000); AID 504884; activity, % at 10 µM; in the data active = activity above about 50%, passing the limit was not always enough
PrPC surface inh: cell surface PrPC inhibition, primary TR-FRET screen | TR-FRET read-out | inhibition, % at 13.8 µM | actives 0.43% (n = 370,000) | AID 720596; in the data active = inhibition above about 24%; note: 0% = median of the test wells and 100% = reference compound wells
CCHFV vOTU inh: blocks the CCHF virus ovarian tumor domain protease; inhibition, % at 11.5 µM; actives 0.55% (n = 370,000); AID 651958; CCHFV vOTU protease, Pep-AMC fluorescence; in the data active = inhibition above about 30%; note: 0% = vehicle wells with enzyme and 100% = no enzyme wells
MazF activator: activators of E. coli MazEF toxin-antitoxin RNase; P0AE70; FAM/BHQ RNA-DNA oligo cleavage fluorescence, 5 h; activation, % at 20 µM; actives 0.32% (n = 350,000); AID 504720; in the data active = activation above about 50%
Target sequence (P0AE70 whole entry, looked up): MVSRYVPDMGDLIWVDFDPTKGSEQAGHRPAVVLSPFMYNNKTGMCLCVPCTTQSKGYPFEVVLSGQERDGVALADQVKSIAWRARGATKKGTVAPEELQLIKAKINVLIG
DUSP3 inh: DUSP3 (human) phosphatase inhibition | P51452 | recombinant VHR phosphatase, pNPP absorbance | inhibition, % at 13.3 µM | actives 0.52% (n = 290,000) | AID 1654; in the data active = inhibition above about 50%
Target sequence (P51452 whole entry, looked up): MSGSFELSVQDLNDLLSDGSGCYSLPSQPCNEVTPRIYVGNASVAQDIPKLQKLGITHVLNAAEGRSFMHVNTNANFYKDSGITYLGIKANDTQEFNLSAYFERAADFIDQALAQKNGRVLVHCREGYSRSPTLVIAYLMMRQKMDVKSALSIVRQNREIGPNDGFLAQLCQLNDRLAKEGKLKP
Active calls of the source: *; i = inactive; x = not tested or not shown; + = active, no number.

SMILES	BH1578 lux ind	Y pestis TopoI	PrPC surface inh	CCHFV vOTU inh	MazF activator	DUSP3 inh
O=C(Nc1c[nH]c(=O)[nH]c1=O)c1cccc([N+](=O)[O-])c1	0	12	-17	1	-20	56*
O=C(NCCc1ccccc1)OCc1cn(-c2ccc(F)c(F)c2)nn1	x	x	10	14	x	x
N#C/C(=C\c1ccco1)C(=O)Nc1ccc(S(N)(=O)=O)cc1	0	2	-4	12	11	6
Cc1cc(Cn2nnc3ccccc32)c(O)c(C(C)(C)C)c1	-11	2	6	6	1	x
CCCn1nnnc1NCc1cccc(Cl)c1	-1	1	6	-2	10	53*
CCOC(=O)c1ccc(NC(=O)C2(c3ccc(OC)cc3)CCCC2)cc1	1	22	3	3	7	10
COc1ccccc1C(=O)Oc1ccc2c(c1)O/C(=C\c1ccncc1)C2=O	9	26	-7	2	206*	-2
COc1ccc(-c2nn(-c3ccccc3)cc2C(=O)N(C)C)cc1	1	9	4	-7	-1	53*
O=C(c1ccc(C(F)(F)F)cc1)C1CCCN(Cc2cccn2-c2ncccn2)C1 (centres undefined)	-1	9	-4	11	9	3
Cc1cn([C@H]2C[C@H](N=[N+]=[N-])[C@@H](CO)O2)c(=O)[nH]c1=O	35*	-2	2	1	7	16
Cc1ccc(OCCn2c(CCNC(=O)C3CCCCCC3)nc3ccccc32)cc1	x	x	6	x	x	x
CSc1ccc(/C=N/NC(=O)CN2CCN(Cc3ccc(Cl)cc3)CC2)cc1	0	31	-11	-1	95*	12
CN(N=Nc1ccc([N+](=O)[O-])cc1)c1ccccc1	i	-7	3	11	+	-5
COCCNc1nc2c(c(=O)n(Cc3cccc(Cl)c3)c(=O)n2C)n1C	-1	2	-3	-8	4	x
Cc1ccccc1NC(=O)[C@@H]1CCCN1S(=O)(=O)c1cccc2cccnc12	x	x	8	x	x	x
Cc1cc(C(=O)Cn2nnc3ccccc3c2=O)c(C)n1Cc1cccs1	-2	-2	-6	-11	0	-25
COc1ccc(C(CNC(=O)c2nn(-c3ccccc3)c(=O)c3ccccc23)N2CCOCC2)cc1 (centres undefined)	-2	11	-6	-2	1	x
CCCCNS(=O)(=O)c1ccc2nc(SCC(N)=O)[nH]c2c1	-1	-3	0	13	-4	21
CC(=O)N1C[C@@H](c2c[nH]c3ccccc23)C=C[C@H]1C(=O)NS(=O)(=O)c1ccc(C)cc1	x	x	-6	-2	x	x
CN(C)CC(C)(C)CNC(=O)C1CCN(CCCc2ccccc2)CC1	0	1	-11	2	-2	55*
Cc1ccc(CN2CCN(Cc3ccco3)CC2)cc1	i	-6	-4	-3	15	4
Cc1ccc(S(=O)(=O)Nc2nc3ccccc3nc2N2CCN(c3ccccc3F)CC2)cc1	i	1	1	14	-13	50*
Cc1ccc(-n2ncc(C(=O)NCC3CCN(C4CCCC4)C3)c2C2CCN(C(=O)OC(C)(C)C)CC2)cc1C (centres undefined)	0	6	4	6	5	58*
O=C(NC1CCN(Cc2ccccc2)CC1)c1cccc(Br)c1	i	-6	-6	-2	4	10
CN(C)S(=O)(=O)c1cccc(C(=O)N/N=C\c2ccccc2[N+](=O)[O-])c1	x	x	-27	1	x	x
SMILES	BH1578 lux ind	Y pestis TopoI	PrPC surface inh	CCHFV vOTU inh	MazF activator	DUSP3 inh
CC(C)C(=O)Nc1nnc(CCN2CCOCC2)s1	0	-7	-4	-8	-1	51*
COC(=O)c1cc(C(C)c2c[nH]c3ccccc23)n2ccccc12 (centres undefined)	x	x	2	-11	x	x
O=S(=O)(NC1CCCCC1N1CCC(O)CC1)c1ccccc1 (centres undefined)	-1	3	1	7	-5	58*
Cc1ccc(S(=O)(=O)N2CCN(CC(O)c3ccccc3)CC2)cc1 (centres undefined)	0	7	8	-5	5	6
Cc1cc(C)c(S(=O)(=O)c2ccc(C(C)(C)C)cc2)c(Cl)n1	0	41	-1	12	-6	53*
CC(=O)c1cccc(NC(=O)N2CCCC2C(=O)Nc2ccc3c(c2)OCO3)c1 (centres undefined)	1	-5	-4	-2	3	57*
OCC1OC(n2ccc3c2ncn2ncnc32)C(O)C1O (centres undefined)	1	0	-6	10	-4	x
Cc1cc(N2CCN(Cc3ccc4c(c3)OCO4)CC2)n2nc(C)nc2n1	x	x	-9	4	x	x
COc1ccc(Br)cc1/C=C/c1ccc2cccc(O)c2n1	i	3	-16	19	-7	57*
CCCn1c(C(CO)Nc2nc(C)cs2)nc2ccccc21 (centres undefined)	-1	-3	-4	-5	2	59*
CCOC1=C2[C@@H](CN(S(=O)(=O)c3ccc(C)cc3)[C@H]2c2ccccc2Cl)[C@H]2C(=O)N(Cc3ccccc3)C(=O)[C@H]2C1	x	x	8	8	x	x
O=C(CNC(=O)c1ccc(=O)[nH]c1)Nc1ccc(F)c(F)c1	2	-4	4	1	6	-7
CC(C)CCNC(=O)[C@@H](Cc1ccccc1)NC(=O)[C@H]1O[C@@H](n2ccc(=O)[nH]c2=O)[C@H](O)[C@@H]1O	x	x	6	-8	x	x
C[C@H]1O[C@H]1P(=O)(O)O	29*	12	1	-7	8	1
COc1cc(C(=O)Nc2scc(-c3ccccc3)c2C(=O)O)cc(OC)c1OC	i	9	-1	4	2	14
COc1ccc(OC)c(C2C(C(=O)c3ccc(C)o3)=C(O)C(=O)N2CCN2CCOCC2)c1 (centres undefined)	i	2	-1	7	11	-13
CN1CC(=O)N2[C@@H](C[C@]3(c4c[nH]c5ccccc45)c4ccccc4N(S(=O)(=O)c4ccccc4)[C@H]23)C1=O	x	x	-2	x	x	x
CCn1c(/C=C/c2ccc(O)c(O)c2)nc2ccccc2c1=O	0	-9	-3	5	121*	8
CN(C)C(=O)c1ccc(NC(=O)c2sccc2-c2ccccc2)cc1	0	2	8	-2	-3	57*
COc1ccc(N2CC(C(=O)N[C@@H](CC(C)C)C(=O)NC3CCCCC3)CC2=O)cc1 (some centres undefined)	-4	-11	2	18	3	56*
CCOC(=O)C1=C(C)NC(=O)NC1c1ccc(-c2ccc(F)cc2)o1 (centres undefined)	0	-5	1	-2	1	52*
Cn1c(=O)cc(OCCCC(=O)NCc2ccccn2)c2ccccc21	0	6	6	-1	-1	32
COC[C@@H]1CCCN1c1cccc2c1S(=O)(=O)N(C1CC1)CCCO2	x	x	-10	-1	x	x
